{
  "source": "the supplement of paper PMC12632987",
  "binders": {"B1": {"name": "usp_38_diff_out_18_14_287 (protein)", "chain": "SEEEAEALKSALEILRGDVDAYTERVIRLLEQAAGDPERVRRIHERARRNLAGVRAYAEEVLKRAEEAGDEETKKAAEELLRRVAEAEARIAARYAEVTA"}, "B2": {"name": "usp_38_diff_out_18_14_283 (protein)", "chain": "SEELSKALKSNLESLKEDVKKDTERVLRLLEKRKDDPEQVKRIKERAERNLEGVITYAEEVLKEAEKEGDEEVKKAAKELIEEAKKAREKIEEKVKEVLA"}, "B3": {"name": "usp_38_diff_out_18_14_277 (protein)", "chain": "SEELKEALKSNLESLKKDVEEDTKRVIELLDKRKDDPEEVKRIYERAKRNLAGVKEYAKEVLEEAEKAGDEETKKAAEELIKKAEEAEKKIEEKVKEVLA"}, "B4": {"name": "usp_38_diff_out_18_14_285 (protein)", "chain": "SAELAAAEKSALEILKKDVKEFTKRVIRLLKKSKDDPERVKRIYDRAKRDLAGVEKYAQEVLKRAEKAGDKETKAAAKELLKEIEKAKEEIEKEYKEVMA"}, "B5": {"name": "usp_38_diff_out_18_14_290 (protein)", "chain": "SEELSKAEISALELLKKEVKENTERTIKLLEKVKDDPELVKRVMERAERNLAGVRAYAEDVKERAKERGDEETVKAAEELLKEIEEARKKLKEEYKKVMA"}, "B6": {"name": "usp_38_diff_out_18_14_280 (protein)", "chain": "SEELSEALLSNLKSLKKDVEEYTKRVLRLLEKNKDDPERVKRIKERAERNLAGVKKYAEEVLKEAEEEGDEETLKAAKELKETAEKALAEIEKKVKEVLA"}, "B7": {"name": "usp_38_diff_out_18_14_286 (protein)", "chain": "SAELAAAEKSALEILKKDVKEDTKRVIRLLEKAKDDPELVERIYERAKRDLAGVRAYAEEVLKRAEEAGDEETKAAAKELLKEIDKAKKEIDAAYKKVMA"}, "B8": {"name": "usp_38_diff_out_18_14_288 (protein)", "chain": "SEELSEAEISALKLLREDVERDTERTIRLLERARDDPERVRRIVERRERNLAGVRAYAEEVKKEAEERGDEETVKAAEELLRAIEEARARVAAARERVLA"}, "B9": {"name": "usp_38_diff_out_18_14_282 (protein)", "chain": "MEELSEALKSNLESLKKDVEEDTKRVIELLEKNKDDPERVKRIYERAERNLEGVLTYAEEVLELAEKLGDEEVKKAAEELKKEAEKAREEIKKKVEKVLA"}, "B10": {"name": "usp_38_diff_out_18_14_281 (protein)", "chain": "SEELSKALLSNLESLKKDVEEDTERVLRLLEKNKDDPERVKRIVERAERDLAGVIEYAKEVLELAKKNGDEETLKAAKELIKKAEEARKRIEEKAKKVLA"}, "B11": {"name": "usp_38_diff_out_18_14_289 (protein)", "chain": "AEELSAAERAALELLLEEVRRDTERTIRLLRRVRDDPERVERIVERAERNLAGVRAYAEDVRARARAAGDEETVAAADRLLAEVEAARARIEEERRRVLA"}, "B12": {"name": "usp_38_diff_out_18_14_284 (protein)", "chain": "SAELAAAEKAALEILKTDVKKDTERVIRLLKKAKDDPERVKRIYERAKRNLEGVETYAKEVLERAKKAGDKETKAAAEELLKEIEEAKKKIEEAYKEVMA"}, "B13": {"name": "usp_38_diff_out_18_14_276 (protein)", "chain": "SSELSEALKSNLESLKKDVKEDTERVLRLLDKRKDDPEQVKRIVERAERDLAGVREYAKEVLREAEERGDEETKKAAEELLKEADAALAKVKAKAKEVLA"}, "B14": {"name": "usp_38_diff_out_18_14_275 (protein)", "chain": "SSELSEALQSNLESLKKDVKEDTERVLRLLEKRKDDPEQVKRIEERARRNLEGVIKFAEEVLKLAKELGDKETQKAAEELIKLAKEARKRVEEKVKEVLA"}, "B15": {"name": "usp_38_diff_out_18_14_291 (protein)", "chain": "SEELSEAEKSALELLKEEVKKDTERTIKLLEKVKDDPERVERIVERANRNLEGVRAYAEAVKKEAEARGDEETVKAAEELLKTIEEARERIEKAYKEVKA"}, "B16": {"name": "usp_38_diff_out_18_14_279 (protein)", "chain": "SEELNEALLSNLESLKEDVERDTERVLRLLEANRDDPERVKRIVERAERNLAGVIEFAKEVLKEAEKAGNEELLKAAKELIKRAKEALERIRRKAEEVLA"}},
  "molecular_target": "T1, USP38, Q8NB14",
  "T1 chain": "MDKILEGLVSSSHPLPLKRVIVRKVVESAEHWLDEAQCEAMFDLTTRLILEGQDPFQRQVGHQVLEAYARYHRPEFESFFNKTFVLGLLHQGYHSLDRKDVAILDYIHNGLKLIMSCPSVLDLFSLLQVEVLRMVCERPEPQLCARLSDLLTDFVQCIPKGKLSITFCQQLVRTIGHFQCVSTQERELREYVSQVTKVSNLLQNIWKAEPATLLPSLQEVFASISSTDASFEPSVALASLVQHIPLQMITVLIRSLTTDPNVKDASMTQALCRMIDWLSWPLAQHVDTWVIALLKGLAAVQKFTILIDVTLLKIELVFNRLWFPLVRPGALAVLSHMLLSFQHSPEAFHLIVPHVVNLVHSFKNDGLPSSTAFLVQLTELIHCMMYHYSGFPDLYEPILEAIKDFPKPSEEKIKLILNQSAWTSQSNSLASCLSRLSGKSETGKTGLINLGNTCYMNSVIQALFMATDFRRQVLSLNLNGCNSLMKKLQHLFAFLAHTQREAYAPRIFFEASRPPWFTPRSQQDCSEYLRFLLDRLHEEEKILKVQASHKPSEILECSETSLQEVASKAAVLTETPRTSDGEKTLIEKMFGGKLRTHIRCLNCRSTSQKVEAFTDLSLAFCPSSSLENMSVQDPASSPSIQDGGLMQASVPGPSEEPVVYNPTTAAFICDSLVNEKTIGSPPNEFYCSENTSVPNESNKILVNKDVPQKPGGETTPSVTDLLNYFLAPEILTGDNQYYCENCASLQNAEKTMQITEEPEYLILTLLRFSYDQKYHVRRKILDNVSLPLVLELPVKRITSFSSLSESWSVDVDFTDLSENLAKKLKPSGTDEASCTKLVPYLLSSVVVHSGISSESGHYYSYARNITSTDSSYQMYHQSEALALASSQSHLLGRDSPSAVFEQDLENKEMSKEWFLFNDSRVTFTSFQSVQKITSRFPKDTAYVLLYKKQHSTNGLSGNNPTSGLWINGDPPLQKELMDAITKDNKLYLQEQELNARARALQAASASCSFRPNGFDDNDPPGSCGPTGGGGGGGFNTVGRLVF",
  "test": "median log2 fold change of GCK-ALFA target abundance (FLAG IP / Myc IP barcode read proportion) (log2 ratio); each designed protein is fused to an ALFA-tag nanobody in HEK293 cells to bring the named protein to FLAG-tagged glucokinase (GCK); Myc marks an untargeted standard; higher = target protein stabilised (more abundant)",
  "conditions": "target protein: 3xFLAG-MCP-GCK-ALFA reporter; HEK293 landing pad (RPLP)",
  "summary_of_the_method": "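The readout is target abundance, the per-binder median log2 ratio of FLAG to Myc barcode read proportions. It came from HEK293 landing-pad cells carrying a recombined ALFA-nanobody-fused binder library, induced with 2 μg mL^−1 doxycycline and transfected with a plasmid for a FLAG-tagged target and a Myc-tagged standard. After 48 h, lysates were immunoprecipitated with anti-FLAG and anti-Myc, and circular RNA barcodes were reverse transcribed, amplified and sequenced. Each barcode needed a proportion of at least 10^−7 in both replicates and each binder at least 3 barcodes per replicate, a pseudocount of 10^−6 was added, and the replicates were pooled.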",
  "data": [
    {"binder": "B1", "values": [
      {"measurement": "median log2 fold change", "result": -0.622}
    ]},
    {"binder": "B2", "values": [
      {"measurement": "median log2 fold change", "result": -0.104}
    ]},
    {"binder": "B3", "values": [
      {"measurement": "median log2 fold change", "result": 0.312}
    ]},
    {"binder": "B4", "values": [
      {"measurement": "median log2 fold change", "result": -0.615}
    ]},
    {"binder": "B5", "values": [
      {"measurement": "median log2 fold change", "result": 0.00299}
    ]},
    {"binder": "B6", "values": [
      {"measurement": "median log2 fold change", "result": -0.87}
    ]},
    {"binder": "B7", "values": [
      {"measurement": "median log2 fold change", "result": 0.128}
    ]},
    {"binder": "B8", "values": [
      {"measurement": "median log2 fold change", "result": -0.282}
    ]},
    {"binder": "B9", "values": [
      {"measurement": "median log2 fold change", "result": 0.237}
    ]},
    {"binder": "B10", "values": [
      {"measurement": "median log2 fold change", "result": 0.189}
    ]},
    {"binder": "B11", "values": [
      {"measurement": "median log2 fold change", "result": -0.0195}
    ]},
    {"binder": "B12", "values": [
      {"measurement": "median log2 fold change", "result": 0.0553}
    ]},
    {"binder": "B13", "values": [
      {"measurement": "median log2 fold change", "result": 0.242}
    ]},
    {"binder": "B14", "values": [
      {"measurement": "median log2 fold change", "result": -0.129}
    ]},
    {"binder": "B15", "values": [
      {"measurement": "median log2 fold change", "result": -0.0115}
    ]},
    {"binder": "B16", "values": [
      {"measurement": "median log2 fold change", "result": -0.00242}
    ]}
  ]
}
